Source: PubChem
Only some compounds are listed: those with a hit (about 0.83% of all), similar ones and a draw of the others.
MLL CXXC-DNA inh – MLL CXXC-DNA interaction inhibition | Q03164 | MLL-CXXC / FITC-HOXA9 DNA fluorescence polarization | hit rate 0.037% among 290,000 | Potency, µM (doses to about 115 µM), for inactives: top-dose activity change, negative = inhibition, usual class: inhibitors; active means well fitted inhibition curve with a large enough effect in the polarisation, with a control signal flat, not every such curve was filed as active; inconclusive means small, poorly fitted or top-dose-only effect, or effect the other way, or a change in a side signal; inactive means no such curve, though single readings can be large or run the other way; the % refers to the polarisation; further: potency means the concentration at half of the fitted maximal effect
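Steps: dispense CXXC domain solution (7 uM) → pin compounds or unlabeled HOX-A9 DNA control → 5 min ambient → add FLSN-HOX-A9 solution (50 nM) → spin → 30 min ambient → fluorescence polarization. Tris pH 7.5/NaCl/DTT/BSA buffer.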
Menin-MLL FL inh – inhibitors of human menin-MLL interaction, wild-type MLL peptide; 290,000 tested, under 10 active; FP activity change, % at 61.4 µM; AID 1766; Fluorescence polarization, fluorescein-MLL peptide displacement from menin; active means well fitted curve in the direction sought with a large enough effect in the polarisation, not every such curve was filed as active; inconclusive means small, poorly fitted or top-dose-only effect, or effect the other way, or a change in a side signal; inactive means no such curve, though single readings can be large or run the other way; the % refers to the polarisation; further: % of control where 0% means no effect
CtBP-E1A blk – CtBP/E1A binding inhibition | AlphaScreen GST-E1A/His-CtBP binding, 1536-well; stronger effect = lower value | activity change, % (concentration not given with the values) | hit rate 0.49% among 340,000 | AID 651724; further: on the % scale 0 is the no-effect control and ±100 the full control effect
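In 5 uL wells, 23 nL compound meets equimolar GST-E1A and His-CtBP (5X stock 125 nM each) for 2 h, 37 °C. Beads (5X, 50 ug/mL) then 1 h, 37 °C, dark.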
Six1-Eya2 blk – Six1/Eya2 interaction inhibition; Q15475+O00167; AlphaScreen GST-Six1/His-Eya2 binding, biochemical; stronger effect = lower value; activity change, % (concentration not given with the values); hit rate 0.56% among 360,000; further: on the % scale 0 is the no-effect control and ±100 the full control effect
Target sequence (O00167 whole entry, looked up): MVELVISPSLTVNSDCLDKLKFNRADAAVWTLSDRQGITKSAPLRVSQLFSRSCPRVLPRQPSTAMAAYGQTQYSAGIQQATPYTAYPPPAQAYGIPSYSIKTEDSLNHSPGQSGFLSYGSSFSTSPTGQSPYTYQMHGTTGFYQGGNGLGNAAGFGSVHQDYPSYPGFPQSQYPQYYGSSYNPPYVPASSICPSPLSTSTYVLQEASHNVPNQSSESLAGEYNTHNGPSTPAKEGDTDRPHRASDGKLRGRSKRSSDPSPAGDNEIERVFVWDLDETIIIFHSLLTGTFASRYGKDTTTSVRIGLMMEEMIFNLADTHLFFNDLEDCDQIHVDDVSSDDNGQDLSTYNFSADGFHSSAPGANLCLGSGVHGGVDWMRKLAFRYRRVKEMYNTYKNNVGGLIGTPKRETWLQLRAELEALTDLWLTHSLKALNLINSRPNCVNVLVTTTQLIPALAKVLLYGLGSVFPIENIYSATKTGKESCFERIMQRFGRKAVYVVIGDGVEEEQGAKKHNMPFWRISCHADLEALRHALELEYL
Target sequence (Q15475 whole entry, looked up): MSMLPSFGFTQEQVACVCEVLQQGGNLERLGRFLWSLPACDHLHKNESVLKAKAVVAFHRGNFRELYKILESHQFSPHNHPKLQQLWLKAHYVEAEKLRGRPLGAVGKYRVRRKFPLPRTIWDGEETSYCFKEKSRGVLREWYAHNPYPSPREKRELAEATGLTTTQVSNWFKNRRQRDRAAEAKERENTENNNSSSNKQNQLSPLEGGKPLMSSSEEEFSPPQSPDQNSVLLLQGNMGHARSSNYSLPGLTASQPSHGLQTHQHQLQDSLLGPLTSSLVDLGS
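GST-Six1 + His-Eya2 (5X stock: 250/500 nM); Tris pH 8.0, 300 mM NaCl, 0.05% BSA, 0.02% Tween 20; GSH donor/Ni acceptor beads; 1 h 37 °C dark; AlphaScreen readout.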
GLS inhibitor – inhibitors of human glutaminase (GLS); Potency, µM (titrated, usually from 45.5 µM), for inactives: at the top dose activity change, negative = inhibition, usual class: inhibitors; GLS enzymatic activity, qHTS titration; hit rate 0.21% among 410,000; O94925; AID 624170; active means well fitted inhibition curve with a large enough effect; inconclusive means small, poorly fitted or top-dose-only effect, or another doubt; inactive means no such curve, though single readings can be large or run the other way; further: potency means the concentration at half of the fitted maximal effect; on the % scale 0 is the no-effect control and ±100 the full control effect
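Assay buffer: 45 mM KH2PO4 pH 8.2, 0.02% Tween-20. hKGA acts on L-glutamine (1 mM solution added); product glutamate is reported by an oxidase/peroxidase Amplex Red coupling, with fluorescence taken at baseline and 30 min.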
Menin-MLL TR inh – displaces Texas Red mutant MLL peptide from human menin. hit rate 0.23% among 270,000. Potency, µM (titrated, usually from 61.6 µM), inactives show at the highest dose FP activity change, negative = inhibition, actives largely listed as inhibitors. O00255. AID 1768. Menin + Texas Red MLL mutant peptide, fluorescence polarization; active means well fitted inhibition curve with a large enough effect in the polarisation, with a control signal flat, not every such curve was filed as active; inconclusive means small, poorly fitted or top-dose-only effect, or effect the other way, or a change in a side signal; inactive means no such curve, though single readings can be large or run the other way; the % refers to the polarisation; further: potency means the concentration at half of the fitted maximal effect; % of control where 0% means no effect
* marks the source's active call; other numbers are inactive results; ? = inconclusive; nt = no result given; [ ] = remark or other dose. Unless noted, no stated cut-off is given here; in the data, active means activity change below about -65%; inconclusive means mostly about -30% to -63%; inactive means weaker than that.

SMILES	MLL CXXC-DNA inh	Menin-MLL FL inh	CtBP-E1A blk	Six1-Eya2 blk	GLS inhibitor	Menin-MLL TR inh
COc1ccc(-c2nn(-c3ccccc3)cc2/C=C2/SC(=S)N(CCC(=O)O)C2=O)cc1	?	26.7	-8.0	-16.1	29.3%	?
COc1cccc(/C=N/NC(=O)c2c(C)nc3ccc(Br)cn23)c1O	28.8%	?	-91.3*	-91.6*	8.6%	?
CN(C)C(=O)c1ccc2c(c1[N+](=O)[O-])C(=O)c1ccccc1C2=O	-0.4%	1.8	-16.5	-20.7	-2.5%	-4.6%
Cc1ccc(NNC(=O)C(O)(c2cccc(C(F)(F)F)c2)c2cccc(C(F)(F)F)c2)cc1	-5.4%	0.9	7.9	1.8	17.2%	13.9%
Cc1ccc(C=Nc2ccc(N(C)C)cc2)o1	1.1%	12.4	-68.2*	?	60.6%	?
COc1ccccc1Cn1c(=S)[nH]c2cc(C(=O)NCCN(C)C)ccc2c1=O	14.0%	1.8	-17.1	-3.8	10µM*	-1.1%
Cc1cccc(OCC(=O)Nc2c(C)ccc3nsnc23)c1C	nt	nt	nt	nt	-8.3%	nt
Cc1oc2ncn(C)c(=O)c2c1C(=O)NC(C)c1ccccc1 (centres undefined)	nt	nt	nt	nt	11.2µM*	nt
CC(=O)NC(c1cc(Cl)c2cccnc2c1O)C(C)C (centres undefined)	nt	nt	nt	nt	10.6%	nt
O=[N+]([O-])c1ccc(O)c(/C=N/n2c(-c3ccccc3)n[nH]c2=S)c1	-27.2%	-0.2	-2.7	-0.6	?	42.9%
OC[C@H]1OC(O)[C@H](O)[C@@H](O)[C@@H]1O (some centres undefined)	nt	-9.6	nt	nt	nt	-6.1%
C=CS(=O)(=O)O	nt	nt	nt	nt	-1.0%	nt
O=c1cc(-c2ccc(O)c(-c3c(O)cc(O)c4c(=O)cc(-c5ccc(O)cc5)oc34)c2)oc2cc(O)cc(O)c12	3.9%	4.9	-68.1*	-21.5	?	?
C/C(C/C(C)=C1/SC(=S)NC1=O)=C1\SC(=S)NC1=O	?	?	?	-70.9*	-26.0%	65.8%
Cc1cc(C)c(NC(=O)CSC2=Nc3ccccc3C3=NC(CC(=O)NCc4cccs4)C(=O)N23)c(C)c1 (centres undefined)	nt	nt	nt	nt	11.2µM*	nt
CCOc1ccc(N=C(C)Nc2ccc(OCC)cc2)cc1	nt	nt	nt	nt	11.1%	nt
Cc1cccc(C)c1NC(=O)c1cc(S(N)(=O)=O)c(Cl)cc1O	nt	nt	nt	nt	-0.7%	nt
CNc1ncc(C(=O)c2ccc(Cl)c(Cl)c2)s1	7.8%	0.4	2.7	-1.6	-2.3%	4.3%
O=[N+]([O-])c1ccc2[nH]c(O)c(N=NC(=S)Nc3cccnc3)c2c1	9.4%	-0.8	-87.8*	-80.2*	7.7%	nt
COc1ccc(Br)cc1CNc1ccc(N2CCOCC2)cc1	1.0%	-10.8	nt	?	27.4%	14.1µM*
CN1CCN(c2ccccc2NC(=O)c2cc3c(s2)-c2ccccc2OC3)CC1	-0.5%	-0.1	-79.1*	-0.7	-2.0%	nt
C/C(=N\Nc1ccc(Cl)c(C(=O)O)c1)c1ccccn1	-5.9%	2.8	-18.0	-15.3	3.7%	nt
CN(C)c1ccc2cc(S(=O)(=O)O)cc(O)c2c1	nt	nt	?	-72.9*	?	nt
COc1cc(/C=C(\CCC(=O)O)c2nc3ccccc3s2)ccc1OCC(=O)Nc1c(Cl)cccc1Cl	nt	nt	5.5	-2.4	10µM*	nt
COC(=O)N=Nc1c(O)[nH]c2ccc(Br)cc12	7.6%	-1.0	-12.0	-18.3	-8.7%	nt
SMILES	MLL CXXC-DNA inh	Menin-MLL FL inh	CtBP-E1A blk	Six1-Eya2 blk	GLS inhibitor	Menin-MLL TR inh
O=C(O)c1cccc(OCCN2CCCC2=O)c1	-1.7%	-8.4	5.2	1.0	-9.1%	-12.9%
C=C(C)C(=O)Nc1cccc(C2=NOC3(C2)C[C@H](C(N)=O)N(C(=O)c2ccccc2C(=O)c2ccccc2)C3)c1 (some centres undefined)	1.8%	4.7	-23.0	-16.3	14.1µM*	nt
CCSC1=NC(=O)/C(=C2/C=Cc3ccccc3N2CC)S1	-4.5%	13.7	-74.2*	-79.1*	17.9%	?
COc1cc(CNc2ccc(N3CCN(C(C)=O)CC3)cc2)ccc1OCc1ccccc1	2.1%	-3.6	?	?	12.6µM*	-23.0%
CC(=O)NC(c1ccco1)c1cc(Cl)c2cccnc2c1O (centres undefined)	nt	nt	nt	nt	-7.8%	nt
COC(=O)NC(c1ccccc1)C(C#N)C(=O)OC (centres undefined)	nt	-5.6[11.7 µM]	nt	nt	nt	-6.5%[11.7 µM]
COc1ccc2c(c1OC)C(Cc1ccccc1)N1CCc3cc4c(cc3C1=C2)OCO4 (centres undefined)	nt	?	nt	nt	nt	-15.2%[24.8 µM]
COC(=O)C1=C2N(Cc3ccccc3)C(C)=C(C(=O)OC)C(c3ccccc3)N2C(=O)[C@](O)(C(=O)OC)C1 (some centres undefined)	nt	-1.5[11.7 µM]	nt	nt	nt	5.2%[11.7 µM]
CC(C)N=c1scc(-c2cccs2)n1/N=C/c1ccc(O)c(O)c1O	?	8.4	?	-76.3*	-26.6%	?
CO[C@@H]1C[C@H](O[C@H]2[C@@H](C)[C@H](O[C@@H]3O[C@@H](C)C[C@@H](N(C)C)[C@@H]3OC(C)=O)[C@H](C)C[C@]3(CO3)C(=O)[C@H](C)[C@H](OC(C)=O)[C@H](C)[C@H](C)OC(=O)[C@@H]2C)O[C@H](C)[C@@H]1OC(C)=O	1.2%[51.4 µM]	3.1[24.8 µM]	nt	nt	5.5%[20 µM]	-17.9%[24.8 µM]
OCCN(Cc1ccccn1)Cc1ccccn1	nt	nt	-89.3*	-89.6*	6.0%	nt
COc1ccc(/C=C2\CCn3c2nc2cc(C(=O)O)ccc2c3=O)cc1O	30.4%	3.8	?	?	6.31µM*	?
COc1[nH]c(/N=C/c2ccccc2)c(C#N)c1C#N	8.2%	?	?	?	8.7%	11.2µM*
O=C(N/N=C/c1c(O)ccc2ccccc12)c1[nH]ncc1Br	-0.1%	?	-89.8*	-84.5*	-25.3%	?
COc1cc(/C=N/NC(=O)Cn2cnc3ccccc3c2=O)ccc1O	-24.2%	0.7	-11.1	-2.2	20µM*	nt
C=C(C)C(=O)Nc1cccc(C2=NOC3(C2)C[C@@H](C(N)=O)N(C(=O)/C=C/C=C/C)C3)c1 (some centres undefined)	-2.6%	-1.5	2.4	-23.7	11.2µM*	nt
CN(C)c1ccc(C(=S)N2CCN(c3ccc([N+](=O)[O-])cc3)CC2)cc1	-2.3%	-0.8	-6.8	-10.0	-26.2%	nt
O=C(Nc1nccs1)c1cnccn1	9.5%	3.8	?	-24.3	-3.1%	11.5%
O=C(N=Nc1c(O)[nH]c2ccc([N+](=O)[O-])cc12)c1ccccc1Cl	-2.3%	-0.9	nt	-10.0	-8.3%	nt
O=C(NCc1ccco1)c1ccc(Cl)c(S(=O)(=O)Nc2ccccc2)c1	4.3%	-9.7	-4.8	-9.6	12.2%	15.3%
CN(Cc1ccccc1)C(=O)CSc1nc2ccccc2n1Cc1ccccc1F	nt	nt	nt	nt	-6.2%	nt
Cc1cn([C@@H]2C[C@H](N=[N+]=N)[C@H](CO)O2)c(=O)[nH]c1=O	nt	-2.6[24.8 µM]	nt	nt	nt	-4.8%[24.8 µM]
